Measured values: PubChem BioAssay (NCI)
The panel holds about 79,000 compounds, 15% with a hit somewhere; the sample as a whole holds those more often. Unmarked numbers belong to inactive results. Calls of active or inactive are those of the source. Cut-off read from the data, not from the text of the source: active = growth inhibition above about 70%; inactive = the rest. Where a SMILES comes first, the peptide text is derived from it. The star is where a group is joined. Fmoc = O=C(OCC1c2ccccc2-c2ccccc21)*; Boc = CC(C)(C)OC(=O)*

Tests used:
[1] = NCI Yeast Anticancer Drug Screen. Data for the rad50 strain (AID 155);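 note: 0% = growth of vehicle-only cultures of the same strain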; details: S. cerevisiae rad50 strain growth inhibition, stronger effect = higher value
Procedure, shortened: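 Yeast carrying a defined DNA repair defect were exposed to test compounds, and growth was compared with vehicle-treated controls to give percent inhibition.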

[2] = NCI Yeast Anticancer Drug Screen. Data for the mec2-1 strain (AID 157); details: S. cerevisiae mec2-1 strain, stronger effect = higher value
Procedure, shortened: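 Strain: mec2-1 (DNA repair/cell cycle alteration). Compound exposure, then growth measured; inhibition expressed relative to vehicle.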

[3] = NCI Yeast Anticancer Drug Screen. Data for the sgs1 mgt1 strain (AID 161);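 note: 0% = growth of cultures given vehicle only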; details: S. cerevisiae sgs1 mgt1 strain, stronger effect = higher value
Procedure, shortened: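 Mutant yeast exposed to compound; growth scored against vehicle-only wells.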

[4] = NCI Yeast Anticancer Drug Screen. Data for the cln2 rad14 strain (AID 165);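 note: 0% = growth equal to vehicle treated cultures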; details: S. cerevisiae cln2 rad14 strain, stronger effect = higher value
Procedure, shortened: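 Compounds are applied to the cln2 rad14 yeast strain, and growth is then compared with that of vehicle-treated cultures to give inhibition.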

[5] = NCI Yeast Anticancer Drug Screen. Data for the bub3 strain (AID 167); details: S. cerevisiae bub3 mutant strain, stronger effect = higher value
Procedure, shortened: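 Compounds were applied to a genetically altered yeast strain carrying a cell-cycle control defect. Growth inhibition was scored against vehicle-treated controls.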

[6] = NCI Yeast Anticancer Drug Screen. Data for the mlh1 rad18 strain (AID 175); details: S. cerevisiae mlh1 rad18 strain growth inhibition, stronger effect = higher value
Procedure, shortened: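 Read-out is yeast growth inhibition, calculated against vehicle-only controls. The compound was applied to a strain engineered with DNA damage repair alterations.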

[7] = at 5.0 µM (retest, dose inferred, filed as 0.5)
[8] = at 50.0 µM (retest, dose inferred, filed as 5.0)

| Structure (SMILES) | growth inhibition [1, 7] | growth inhibition [1, 8] | growth inhibition ([1]; at 50.0 µM) | growth inhibition [2, 7] | growth inhibition [2, 8] | growth inhibition ([2]; at 50.0 µM) | growth inhibition [3, 7] | growth inhibition [3, 8] | growth inhibition ([3]; at 50.0 µM) | growth inhibition [4, 7] | growth inhibition [4, 8] | growth inhibition ([4]; at 50.0 µM) | growth inhibition [5, 7] | growth inhibition [5, 8] | growth inhibition ([5]; at 50.0 µM) | growth inhibition [6, 7] | growth inhibition [6, 8] | growth inhibition ([6]; at 50.0 µM) |
| --- | --- | --- | --- | --- | --- | --- | --- | --- | --- | --- | --- | --- | --- | --- | --- | --- | --- | --- |
| CC(=O)OCCn1c2nc(=O)[nH]c(=O)c-2nc2cc(C)c(C)cc21 | -4% | 18% | 0.8% | 0% | 18% | -3.35% | 1% | 81% (active) | 35% | -4% | 2% | -42.9% | -1% | 1% | 8% | 9% | 14% | 47.5% |
| Cc1c2cnccc2c(C)c2c1c1ccccc1n2Cc1ccccc1 | 3% | 98% (active) | 89% (active) | -2% | 75% (active) | 25.5% | -2% | 94% (active) | 48.8% | -1% | 91% (active) | 28.4% | -3% | 93% (active) | 59.5% | -8% | 97% (active) | 62.7% |
| CC1CCC(SC2CC(=O)CCC2=O)CC1 (configuration not stated) | 19% | 98% (active) | 99% (active) | 19% | 99% (active) | 99.2% (active) | 21% | 99% (active) | 92% (active) | 6% | 99% (active) | 98.2% (active) | 24% | 98% (active) | 98.7% (active) | -1% | 98% (active) | 98.6% (active) |
| Cc1cc(N2C(=O)CSC2=S)c([N+](=O)[O-])cc1C | 23% | 99% (active) | 99.2% (active) | 17% | 100% (active) | 99.5% (active) | 64% | 99% (active) | 99.5% (active) | 7% | 97% (active) | 99.1% (active) | 42% | 99% (active) | 99.5% (active) | 84% (active) | 99% (active) | 99.3% (active) |
| CCOC(=O)c1sc2[n+](c1C)C(=O)/C(=C/c1ccc([N+](=O)[O-])cc1)S2 | 4% | 71% (active) | 95.5% (active) | 4% | 74% (active) | 96.9% (active) | 16% | 86% (active) | 97% (active) | -4% | 79% (active) | 90.5% (active) | -23% | 46% | 96.8% (active) | 23% | 89% (active) | 97% (active) |
| CCS/C(SC)=C(/c1ccccc1)[P+](c1ccccc1)(c1ccccc1)c1ccccc1 | 98% (active) | 99% (active) | 90.6% (active) | 99% (active) | 100% (active) | 94.3% (active) | 99% (active) | 99% (active) | 91.6% (active) | 98% (active) | 99% (active) | 91.5% (active) | 99% (active) | 100% (active) | 91% (active) | 98% (active) | 99% (active) | 91.8% (active) |
| C[C@]12CC[C@H]3[C@@H](CCC4=CC(=O)CC[C@@]43C)[C@@H]1CC[C@@H]2O[Si](O[C@H]1CC[C@H]2[C@@H]3CCC4=CC(=O)CC[C@]4(C)[C@H]3CC[C@]12C)(O[C@H]1CC[C@H]2[C@@H]3CCC4=CC(=O)CC[C@]4(C)[C@H]3CC[C@]12C)c1ccccc1 | 5% | 59% | 75.9% (active) | 1% | 62% | 89.9% (active) | -1% | 93% (active) | 97.5% (active) | -6% | 33% | 58.6% | 4% | 77% (active) | 81.5% (active) | 1% | 84% (active) | 94.8% (active) |
| COc1ccc(C2=C/C(=C3\C(=O)Oc4ccccc4C3=O)SS2)cc1 | 0% | 32% | -5.95% | -2% | 7% | -1.6% | 2% | 50% | -3.75% | 1% | 36% | 38.5% | 3% | 24% | -3.75% | -2% | 32% | 1.2% |
| CC(C)(C)OC(=O)NCCCCC(NC(=O)OCC1c2ccccc2-c2ccccc21)C(=O)N1CCCC1C(=O)NCC(N)=O (stereo not drawn) (Fmoc-Lys(Boc)-Pro-Gly-NH2; configuration not given here) | 10% | 98% (active) | 86.8% (active) | 13% | 95% (active) | 94.4% (active) | 5% | 89% (active) | 90.3% (active) | 10% | 91% (active) | 82.8% (active) | -10% | 97% (active) | 93.1% (active) | 19% | 97% (active) | 93.3% (active) |
| c1ccc(C(c2ccccc2)c2ccc3ccccc3n2)cc1 | -3% | 91% (active) | 18.1% | -2% | 71% (active) | 40.8% | -4% | 92% (active) | 67.8% | 2% | 45% | -15.3% | 23% | 58% | 61.4% | -3% | 80% (active) | 37.5% |
| COC(=O)Nc1nc2ccc(CCC(=O)c3c(C)oc(C)c3-c3ccc(NC(C)=O)cc3)cc2[nH]1 | 4% | 79% (active) | 58.1% | 4% | 55% | 37.3% | 5% | 78% (active) | 75.8% (active) | 6% | 67% | 27.4% | 5% | 70% (active) | 26.1% | -2% | 69% | 60.7% |
| Cc1ccc2c(c1)nc1n2C(N)=Nc2ccccc2S1 | 14% | 47% | 65.5% | -14% | 28% | 45.3% | -5% | 45% | 68.6% | -10% | 17% | 37.8% | -16% | 47% | 75.2% (active) | 0% | 40% | 57.2% |
| C=CC1(c2ccc(-c3ccccc3)cc2)OCCO1 | 1% | 14% | 51.3% | 2% | 6% | 41.5% | -4% | -10% | 74.4% (active) | 19% | 8% | 7.15% | -22% | -6% | 64.1% | -17% | 0% | 49.5% |
| COc1ccc(OCC(O)CN2CCN(c3cccc(Cl)c3)CC2)cc1 (configuration not stated) | -2% | -3% | 72.5% (active) | 15% | 28% | 37.6% | 1% | 23% | 95.5% (active) | -6% | -7% | 33.6% | -4% | 8% | 42.6% | 20% | 31% | 69.9% |
| Oc1c(Cl)cc(Cl)cc1/C=C1\C=Nc2ccccc21 | 1% | -5% | 2.75% | -11% | 5% | 14.9% | -7% | 5% | -14.2% | 13% | 20% | 13.6% | 3% | 23% | 5.2% | -3% | -3% | 4.95% |
| O=C(O)/C=C/c1ccc2c(c1)CCCC2 | 0% | 83% (active) | 90.1% (active) | -8% | 66% | 73% (active) | 3% | 79% (active) | 73.5% (active) | -28% | 70% (active) | 85.3% (active) | -11% | 70% (active) | 64% | -19% | 87% (active) | 62.9% |
| Cc1ccc2nc(N/N=C/c3cccc(C)n3)cc(C)c2c1 | 8% | 62% | 89.3% (active) | -2% | 37% | 21.2% | 6% | 80% (active) | 89.8% (active) | -8% | 61% | 74.9% (active) | -11% | 57% | 73.1% (active) | 4% | 64% | 84.3% (active) |
| O=C(N/C(=C\c1ccc(Oc2ccc(Cl)c(Cl)c2)cc1)c1nc2ccccc2[nH]1)c1ccccc1 | 29% | 97% (active) | 97.8% (active) | 10% | 97% (active) | 98.3% (active) | 10% | 97% (active) | 98% (active) | 13% | 65% | 95.6% (active) | 15% | 95% (active) | 97.2% (active) | 6% | 89% (active) | 98.2% (active) |
| Cc1ccc([Si](O)(c2ccc(C)cc2)c2ccc(C)cc2)cc1 | 85% (active) | 92% (active) | 95.2% (active) | 78% (active) | 94% (active) | 93% (active) | 71% (active) | -27% | 93.5% (active) | 67% | 90% (active) | 93.6% (active) | 75% (active) | 92% (active) | 86.3% (active) | 84% (active) | 93% (active) | 94.4% (active) |
